About 2,100 (3.2%) of roughly 65,000 compounds showed an effect of 50% or more. The median lay at about -52%. The sample as a whole holds a higher share of strong results than the screen did.

The assay concerns Plasmodium falciparum. Briefly: Screen against P. falciparum Asexual Blood Stage (ABS), at 5uM. In kind it is functional, Dd2. The settings on record: tested at 5 uM.
Regarding `CS(=O)(=O)N1Cc2ccccc2CC2(CCN(Cc3ccccc3)C2)C1` (stereo unspecified), the INHIBITION was 9.04%.

Take `Cc1n[nH]cc1CNC1CCN(c2cccc(C(F)(F)F)c2)CC1`: the INHIBITION came out at 62.8%.

As for `Cc1cccc2nc(CNCc3cccc4c3OCCCO4)cn12`, the INHIBITION was 47.8%.

As to `CN1CCCCC12CCN(C(=O)c1cccn1C)CC2`, the INHIBITION is on record as -27%.

As for `Cc1csc(NC(=O)CN2CCc3c(nc(C4CC4)n3C)C2)n1`, the INHIBITION is -122%.

For `CC(C)CCc1nc(CNCC2CCCN2c2cccnn2)cs1` (stereo unspecified), the INHIBITION stood at 67.4%.

With `CCC(CC)C(=O)Nc1ccc2oc(=O)n(CCN(C)C)c2c1`, the INHIBITION is 25.5%.

As for `CC1(C(=O)NCc2cccnc2Oc2ccc(F)cc2F)CCCNC1` (stereo unspecified), the INHIBITION is reported as 21.1%.

For the compound `CCC(C)Oc1ccc(CNCCNC(C)=O)cc1Cl` (stereo unspecified), the INHIBITION is reported as -29.5%.

On to `COc1ccc(OC)c(C2CCN(C3CCOCC3)C2)c1` (stereo unspecified), for which the INHIBITION was -74.2%.

For `CCCc1cc(N2CCC(NC3CCC(O)CC3)CC2)nc(C)n1` (stereo unspecified), the INHIBITION was -161%.

`Cc1ccc(NC(=O)CC2Cn3ncnc3NC2=O)cc1C` (stereo unspecified): the INHIBITION was -65.7%.

Consider `CC(C)c1cccc(NC(=O)Cn2c(=O)n(C)c(=O)c3sccc32)c1`, for which the INHIBITION is listed as -34.2%.

Regarding `COCCN1CCCC1c1nccnc1Nc1nccs1` (stereo unspecified), the INHIBITION is reported as 1.36%.

In the case of `COc1ccc(-c2cccc3c2OC(CN)C3)cc1F` (stereo unspecified), the INHIBITION stood at 62.6%.

Regarding `CC(=O)NC1CCCN(Cc2ccn(C)c(=O)c2)C1` (stereo unspecified), the INHIBITION is given as -10.7%.

Consider `CCc1cnc(N)nc1NCCn1cc(Cl)cn1`, for which the INHIBITION is 55.4%.

For the compound `CCc1ccc(C(CNC(=O)c2c(C)noc2C)N(C)C)cc1` (stereo unspecified), the INHIBITION is -71.9%.

Turning to `O=S(=O)(NCC1(O)CCOc2ccccc21)c1ccc(Br)s1` (stereo unspecified), the INHIBITION is reported as 59.2%.

With `O=C(NCCNC(=O)c1ccc(Br)cc1)c1ccc(O)cc1`, the INHIBITION is reported as 30.3%.

As for `CC(NC(=O)N1CCCN(Cc2cccs2)CC1)c1cccnc1` (stereo unspecified), the INHIBITION is given as -63.5%.

As to `CN(C)CC(=O)N1CCC2(CCc3ccc(-c4ccncc4)cc32)CC1`, the INHIBITION was -41.7%.

`CN(C)c1ccc(C(=O)N2CCC(c3cc4ncccc4[nH]3)CC2)cc1`: the INHIBITION was 55.6%.

In the case of `CCN(CC1CCOC1)S(=O)(=O)Cc1cc(Cl)ccc1OC` (stereo unspecified), the INHIBITION is reported as 59.1%.

For the compound `COCCN(C)C[C@@H]1CCC[C@@H]2CN(c3ncccn3)C[C@@H]21`, the INHIBITION is 33.9%.

For `Cc1noc(C2CCCN2C(=O)C2CCC2)n1` (stereo unspecified), the INHIBITION is -24%.

Take `Cc1cnc(C(=O)N2CCC3(CCN3Cc3ccc(F)cc3)C2)cn1` (stereo unspecified): the INHIBITION is recorded as -60.5%.

For `CCCC(C)NCc1cccnc1N1CCN(c2ccccn2)CC1` (stereo unspecified), the INHIBITION is 51.4%.

Take `Cc1cc(CN2CCC3(CC2)CC(Nc2ncccn2)CO3)nn1C` (stereo unspecified): the INHIBITION is -8.44%.

In the case of `Cc1ccc(NC2CCN(C(=O)c3sccc3C3CC3)CC2)nn1`, the INHIBITION is given as -28.9%.

In the case of `Cc1nc2ccccc2nc1CN1CCCCC1Cn1cccn1` (stereo unspecified), the INHIBITION is -78.3%.

`Cc1nc(COC[C@@H]2CCC[C@@]23CNCCO3)cs1`: the INHIBITION is reported as 47.5%.

Turning to `O=C1CC(c2ccc(C(=O)O)cc2)c2c(sc3c2CCCC3)N1` (stereo unspecified), the INHIBITION is -3.15%.

With `COCC(=O)N1CCC(c2nc3ccc(-c4ccncc4)cn3n2)CC1`, the INHIBITION was determined as -48.7%.

Regarding `COc1ccc(OC)c(CNCCc2cc(F)cc3c2OCOC3)c1`, the INHIBITION stood at 66.3%.

With `CC(C)C(=O)NCCC(=O)N1CCN(c2ccccn2)CC1`, the INHIBITION amounted to -172%.

For the compound `COCC(=O)Nc1ccnc(OCCN(C)C)c1`, the INHIBITION is -59.7%.

`Fc1ccc(CNCc2nnc3n2CC(C(F)(F)F)CC3)c(F)c1` (stereo unspecified): the INHIBITION is on record as -35%.

For the compound `Cc1ccc(N2C[C@@H]3CN(C(=O)c4ccccc4)CCO[C@@H]3C2)nn1`, the INHIBITION was -12.5%.

On to `CCc1cnc(N2CCc3cc(C(=O)NC)c(N(C)C)nc3CC2)nc1`, for which the INHIBITION is on record as -12.1%.

Take `CO[C@H]1CN(C)S(=O)(=O)[C@@]12CCN(Cc1ccccc1)C2`: the INHIBITION is given as -53.8%.

With `CCc1nnsc1C(=O)NC1CCN(CCOc2ccc(Br)cc2)CC1`, the INHIBITION is 2.8%.

In the case of `COCCN1C(=O)[C@]2(CC[C@@H]3CN(Cc4ccccc4F)C[C@@H]32)N=C1C`, the INHIBITION is -37.9%.

Regarding `CCc1cc(C(=O)N2Cc3ccccc3OC3(CCOCC3)C2)on1`, the INHIBITION is -33.7%.

For the compound `CCOCC1CN(C(=O)c2cccs2)Cc2cnn(CC3CC3)c21` (stereo unspecified), the INHIBITION is 18.5%.

For `Cc1ccc(N2CCN(C(=O)CN3C[C@H]4CC[C@@H]3C4)CC2=O)cc1`, the INHIBITION was -73.1%.

Regarding `CCOc1ccc(C2CCCN2C(=O)NCCn2ccnc2)cc1` (stereo unspecified), the INHIBITION is recorded as 36.1%.

For the compound `Nc1nccnc1CC1CCCN(Cc2cccc3[nH]ccc23)C1` (stereo unspecified), the INHIBITION is reported as 19.4%.

For the compound `O=C(C(CNCc1cccs1)c1ccccc1)N1CCOCC1` (stereo unspecified), the INHIBITION is listed as 7.93%.

Turning to `O[C@@H]1C[C@H]2CN(Cc3ccccc3)[C@H](Cc3ccccc3)CN2C1`, the INHIBITION stood at 69.1%.

For `Cc1ccc(CN2CCC3(CC2)C(c2ccccc2)CC(=O)N3C)o1` (stereo unspecified), the INHIBITION is listed as 17.1%.

As to `COc1cccc(CN2CCN(c3ccc4nncn4n3)C(C)C2)c1` (stereo unspecified), the INHIBITION is recorded as -39.5%.

As to `CN1CCO[C@H]2CN(S(=O)(=O)c3ccc(C#N)cc3)C[C@H]21`, the INHIBITION is given as -81.8%.

Turning to `CCCNCc1cn(C)nc1-c1cccnc1`, the INHIBITION is given as -21.6%.

Take `COc1ccc(CN2CCCC3(CCN(c4ccsc4)C3=O)C2)cc1` (stereo unspecified): the INHIBITION turned out to be 62.3%.

Turning to `CCC(CO)N(Cc1ccsc1)Cc1cccc(O)c1` (stereo unspecified), the INHIBITION is 67.6%.

In the case of `c1cnn(CC2CCCN2c2ncnc3ccsc23)c1` (stereo unspecified), the INHIBITION is recorded as -122%.

Consider `COc1cc(NC(=O)NCc2nccn2C)ccc1Br`, for which the INHIBITION is -84.1%.

Turning to `CCN1CCCC(NC(=O)c2ccc(C)[nH]c2=O)C1` (stereo unspecified), the INHIBITION was -166%.

`Cc1ccc(CN2CCOCC3(C2)CN(c2ccc(C)s2)C(=O)CO3)o1` (stereo unspecified): the INHIBITION was -71.8%.

Regarding `Cc1ccoc1C(=O)N1CCCC(c2cc(C(F)(F)F)[nH]n2)C1` (stereo unspecified), the INHIBITION is -127%.

Consider `CCc1cnc2c(c1Nc1ccc(C)c(F)c1)c(=O)n(C)c(=O)n2C`, for which the INHIBITION is recorded as 41.1%.

Consider `CCc1ccc(C(=O)N2CCC(Nc3ccc(C)nn3)CC2)o1`, for which the INHIBITION was -100%.

As to `CN(C)C1(CNC(=O)C2CCCN2Cc2ccc(F)cc2)CCOCC1` (stereo unspecified), the INHIBITION amounted to 68.7%.

In the case of `CNc1cccc(C2CCCN(C(=O)c3cscn3)C2)n1` (stereo unspecified), the INHIBITION is reported as -9%.

Take `CCC1CCC(NCCN2CCOCC2)CC1` (stereo unspecified): the INHIBITION was found to be 5.69%.

Take `CC(=O)N1[C@H](CN(C)C)C[C@@H]2CN(C(=O)c3cccc(F)c3)CC[C@@H]21`: the INHIBITION was -116%.

Take `Cc1cc(N2CCC(c3ncc[nH]3)CC2)nc(N)n1`: the INHIBITION stood at -25.6%.

Consider `Cc1cnn(CC2CCN(CC(O)Cn3cccn3)CC2)c1` (stereo unspecified), for which the INHIBITION is recorded as -78.8%.

Consider `COc1ccccc1C1(CNc2nnc(C)c(C)c2C#N)CCOCC1`, for which the INHIBITION is 3.69%.

Turning to `CCn1nccc1CNC(=O)Cn1cc2c(n1)c(C)nn2C(C)C`, the INHIBITION was -127%.

(Values after ChEMBL document CHEMBL4513216, “Probing the Open Global Health Chemical Diversity Library for Multistage-Active Starting Points for Next-Generation Antimalarials” (ACS Infect Dis, 2020).)
